Compounds with a hit are over-represented: about 11% of the library has one in this group of screens.
HPGD block: qHTS Assay for Inhibitors of HPGD (15-Hydroxyprostaglandin Dehydrogenase); 15-hydroxyprostaglandin dehydrogenase [NAD(+)] (Homo sapiens), P15428; AID 894, 2007; Potency, µM, for inactives: at the highest dose activity change, negative = inhibition, usual class: inhibitors; 150,000 compounds, 4.3% hits; purified HPGD, NADH fluorescence kinetic, PGE2 substrate; note: potency is the fitted concentration of half-maximal effect
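NADH formation kinetics: reaction with 30 uM PGE2 and 1 mM NAD+ (final), 20 nM enzyme, Tris-HCl pH 8 with Tween 20, after 15 min compound preincubation at room temperature. Fluorescence change, last versus first of five reads.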
IMPase Li inh: qHTS Assay for Identifying the Cell-Membrane Permeable IMPase Inhibitors: Potentiation with Lithium | CHO-M1 cells, IP1 TR-FRET (IP-One), carbachol + lithium | Potency, µM (highest dose often 59.4 µM), inactives show at the top dose activity, negative = IMPase inhibition, most hits filed as inhibitors | 210,000 compounds, 0.35% hits; active = well fitted inhibition curve with a large enough effect; inconclusive = small, poorly fitted or top-dose-only effect; inactive = no such curve, though single readings can be large or run the other way;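 note: IP1 builds up when IMPase is blocked and the TR-FRET signal falls; potency is the fitted concentration of half-maximal effect; plate controls were basal vehicle for no effect and high inhibitor control for full effect; nearly all actives have a fitted effect of over 50% in size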
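CHO-M1, 2000 cells/well, 16–30 h culture; cpd + low Li+, 30 min 37C; lysis with d2-IP1/Eu-anti-IP1 Ab, 10 min RT; TR-FRET 665/620 ratio and 620 channel; AC50 via Hill.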
PNC assembly inh: High Content Assay for Compounds that inhibit the Assembly of the Perinucleolar Compartment | PC3M PTB-GFP, PNC prevalence imaging, 16 h; stronger effect = lower value | 140,000 compounds, 3.1% hits | AID 2417, 2010 | activity change (PNC), negative = inhibition, % at 10 µM;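 active = readout at or below -70, meaning at least 70% loss of cells showing the perinucleolar compartment, a nuclear body marking cancer cells; inconclusive = readout between -30 and a set limit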;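 note: plate controls were DMSO wells for no effect and camptothecin positive control wells for full effect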
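Read-out is percentage of cells bearing a perinucleolar compartment, from automated 20x imaging of fixed, Hoechst-stained PC3M PTB-GFP cells. Cells were seeded 4 h, then exposed 16 h to compound (23 nl of library stock) in duplicate plates.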
ALDH1A1 inh: qHTS Assay for Inhibitors of Aldehyde Dehydrogenase 1 (ALDH1A1). Aldehyde dehydrogenase 1A1 (Homo sapiens), P00352. Purified ALDH1A1, NADH fluorescence, propionaldehyde substrate. Potency, µM (titrated, usually from 75.3 µM), without a hit: at the top dose activity, negative = inhibition, usual class: inhibitors. 220,000 compounds, 7.3% hits. AID 1030, 2008;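 note: potency is the fitted concentration of half-maximal effect; plate controls were no enzyme wells and a reference inhibitor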
Target sequence (P00352 whole entry, looked up): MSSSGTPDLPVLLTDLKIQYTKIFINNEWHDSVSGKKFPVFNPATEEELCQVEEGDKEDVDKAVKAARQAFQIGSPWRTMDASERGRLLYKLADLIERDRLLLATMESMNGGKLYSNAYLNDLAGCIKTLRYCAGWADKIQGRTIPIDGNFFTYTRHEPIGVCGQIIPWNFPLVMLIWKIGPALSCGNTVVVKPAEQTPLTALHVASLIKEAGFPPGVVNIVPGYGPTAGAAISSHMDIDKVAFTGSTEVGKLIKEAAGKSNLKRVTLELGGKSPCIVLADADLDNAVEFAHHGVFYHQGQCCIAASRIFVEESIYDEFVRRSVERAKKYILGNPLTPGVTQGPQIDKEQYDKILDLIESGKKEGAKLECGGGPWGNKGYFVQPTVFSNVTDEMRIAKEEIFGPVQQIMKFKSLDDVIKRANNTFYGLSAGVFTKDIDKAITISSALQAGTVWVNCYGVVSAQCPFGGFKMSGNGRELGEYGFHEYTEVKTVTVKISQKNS
IMPase inh: qHTS Assay for Identifying the Cell-Membrane Permeable IMPase Inhibitors; Inositol monophosphatase 1 (Rattus norvegicus), P97697; CHO-M1 cells, IP1 accumulation, HTRF TR-FRET ratio; inhibition (IP1 accumulation), % at 46.1 µM; 120,000 tested, under 10 active; AID 901, 2007; active = well fitted curve in the direction sought with a large enough effect in the signal ratio, not every such curve was filed as active; inconclusive = small, poorly fitted or top-dose-only effect, or a change in a side signal; inactive = no such curve, though single readings can be large or run the other way; the % refers to the signal ratio;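 note: cells stimulated with carbachol in lithium chloride buffer; plate controls were DMSO basal wells for no effect and reference inhibitor wells for full effect; higher means more IMPase inhibition seen as more IP1 and lower FRET ratio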
Target sequence (P97697 whole entry, looked up): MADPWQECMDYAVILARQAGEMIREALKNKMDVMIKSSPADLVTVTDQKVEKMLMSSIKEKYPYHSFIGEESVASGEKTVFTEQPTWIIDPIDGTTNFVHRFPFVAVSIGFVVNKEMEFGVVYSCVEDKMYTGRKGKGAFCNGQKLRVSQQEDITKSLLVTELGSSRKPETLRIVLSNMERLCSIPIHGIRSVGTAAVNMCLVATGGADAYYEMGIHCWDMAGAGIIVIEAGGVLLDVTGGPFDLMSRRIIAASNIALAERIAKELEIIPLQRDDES
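Cellular IMPase inhibition is scored as a rise in cytosolic IP1, detected by competitive TR-FRET between d2-labelled IP1 and a europium anti-IP1 antibody. M1-expressing CHO cells were stimulated with carbachol for 30 min at 37C, with lithium (50 mM LiCl) present in the buffer.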
Active calls of the source: *; ? = inconclusive; nt = no result shown; ! = not active in a repeat; [ ] = dose if it differs, or a comment. Unless noted, calls come from the whole dose curve; as a rule, active = well fitted inhibition curve with a large enough effect (not every such curve was filed as active); inconclusive = small, poorly fitted or top-dose-only effect, or another doubt; inactive = no such curve, though single readings can be large or run the other way. Unless noted, % is set by controls: 0 for no effect and ±100 for the full control effect.

SMILES	HPGD block	IMPase Li inh	PNC assembly inh	ALDH1A1 inh	IMPase inh
CCCCCc1nc2c(c(=O)c3ccccc3n2C)c(=O)n1C1CCCCCC1	-1%	-9%	?	3.5µM*	-2
CCOC(=O)c1c(C)n(COCCO)c2ccc(O)cc12	-20%	0%[38.3 µM]	?	2%	4
COc1cc2c(cc1OC)-c1c(OC)c(OC)c(OC)c3ccnc(c13)C2=O	?	22%	-101*	3%	nt
Cc1c(N=Cc2c(O)n(Cc3ccccc3)c(=O)[nH]c2=O)c(=O)n(-c2ccccc2)n1C	?	8%	6	-12%	nt
COc1ccc(N=Nc2c(O)[nH]c(=S)[nH]c2=O)cc1	nt	15%	nt	-3%	nt
c1ccc2sc(C3(N4CCCCC4)CCCCC3)cc2c1	9%	12%	nt	3%	7
CCC1(c2ccccc2)C(=O)N(C)C(=O)N(C)C1=O	5%	-1%[38.3 µM]	10	2%	18
CCC[C@@H]1CC2=CC(=O)CC[C@]2(C)[C@@H]2CC[C@@]3(C)[C@H](CC[C@]3(O)CCC(=O)O)[C@H]12	11%	11%	nt	6%	2
O=C1NC(=O)C(=Cc2coc3ccccc3c2=O)C(=O)N1	nt	-6%	nt	3.5µM*	nt
C[C@H](N)c1cccc(Cl)c1Cl	nt	nt	nt	nt	4
CCOc1cc(C=C2C(=O)NC(=O)NC2=O)cc([N+](=O)[O-])c1O	nt	8%	nt	28µM*	nt
CC(C)Nc1ccc(Nc2ccccc2)cc1	-14%	44%	nt	8.9µM*	nt
CN1[C@@H](CC(=O)c2ccccc2)CCC[C@@H]1C[C@@H](O)c1ccccc1	-4%	0%	nt	-4%[20.9 µM]	3[20.6 µM]
Cc1cc(OC(=O)c2ccco2)c2c3c(c(=O)oc2c1)CCC3	nt	nt	-13	10µM*	21
c1ccoc1	-3%	11%	nt	8%	nt
COC(=O)[C@@H]1C[C@@]2(O)[C@@H](O)[C@@H](O)[C@@H](O)C[C@H]2N1Cc1cccnc1	0%	-8%	nt	-7%	nt
C[C@@]12CC[C@H]3[C@H](CCC4=CC(=O)CC[C@H]43)[C@H]1CC[C@H]2OC1(O)C(=O)c2ccccc2C1=O	-1%	17%	nt	0.32µM*	nt
O=C1C(Cl)=C(Cl)C(=O)C(Cl)=C1Cl	0.89µM*	112%	nt	0.4µM*	nt
O=c1[nH]c(=O)n(Cc2ccco2)c(O)c1C=NCCN1CCOCC1	-12%	6%[38.3 µM]	15	-14%	-2
CC[C@@]1(O)C(=O)OCc2c1cc1n(c2=O)Cc2cc3cc(O)ccc3nc2-1	-23%	10µM*	nt	-9%	nt
CN1CCN(c2ccc(C=O)cc2)CC1	-5%	20%[38.3 µM]	?	13µM*	?
CCCCCOc1ccc(C)cc1CN(CCCl)CCCl	nt	nt	nt	20µM*	nt
CCOC(=O)c1c(/N=C/C2C(=O)NC(=S)NC2=O)sc(C)c1C	nt	-1%	nt	20µM*	nt
Cc1cccc(N2C(=O)NC(=O)/C(=C\c3ccc4c(c3)CCCN4Cc3ccccc3)C2=O)c1	7.1µM*	1%	-2	0.18µM*	nt
C[C@]12N[C@@H](Cc3ccccc31)c1ccccc12	-1%	13%	nt	-2%	-1
SMILES	HPGD block	IMPase Li inh	PNC assembly inh	ALDH1A1 inh	IMPase inh
CC1CCCN(C(=O)c2ccc(N3CC4CC(C3)c3cccc(=O)n3C4)c([N+](=O)[O-])c2)C1 (configuration not stated)	18µM*	-1%	-116*	7.9µM*	nt
N#CC(C#N)=NNc1cccc(Cl)c1	-24%	38%	nt	7%	nt
O=c1c2ccccc2nc(/C=C/c2cccnc2)n1Cc1ccccc1	nt	17%	nt	5µM*	nt
O=C1NC(=O)N(Cc2ccccc2Cl)C(=O)/C1=C/N1CCOCC1	-18%	17%[38.3 µM]	34	-11%	-5
COc1cccc(N=Nc2c(O)[nH]c(=S)[nH]c2=O)c1	nt	nt	nt	25µM*	nt
CCN(CC)CCN=Cc1c(O)n(Cc2ccco2)c(=O)[nH]c1=O	nt	nt	nt	11%	nt
CN[C@H](CC(C)C)C(=O)N[C@H]1C(=O)N[C@@H](CC(N)=O)C(=O)N[C@H]2C(=O)N[C@H]3C(=O)N[C@H](C(=O)N[C@H](C(=O)O)c4cc(O)cc(O)c4-c4cc3ccc4O)[C@H](O)c3ccc(c(Cl)c3)Oc3cc2cc(c3O[C@@H]2O[C@H](CO)[C@@H](O)[C@H](O)[C@H]2O[C@H]2C[C@](C)(N)[C@H](O)[C@H](C)O2)Oc2ccc(cc2Cl)[C@H]1O	-13%	-10%	nt	?	nt
COC1=CC(=O)O[C@@H](/C=C/c2ccc3c(c2)OCO3)C1	-6%	14%	nt	25µM*	nt
O=C(O)/C=C\C(=O)O	-2%	-6%	nt	7%	nt
COc1cc2c(cc1OC)[C@@H]1C(=O)c3ccc(OC)c(CC=C(C)C)c3OC1CO2 (some centres not stated)	-28%	18%	nt	?	nt
COc1ccc(O)c(C(C)(C)C)c1	-7%	-3%	nt	-2%	nt
COc1ccc(C2=NCc3nnc(C)n3-c3ccc(Cl)cc32)cc1Cl	-26%	5%	-10	?	-3
Cc1nn(C)c(C)c1-c1cccc2c1CCC(N(C)C)C2 (configuration not stated)	?	28%	nt	-15%	nt
O=[N+]([O-])c1ccc(O[C@H]2O[C@@H](CO)[C@@H](O)[C@@H](O)[C@@H]2F)c([N+](=O)[O-])c1	nt	nt	nt	nt	3
CNC(=O)Oc1ccc2c(c1)C(=O)c1ccccc1CO2	-23%	38%[38.3 µM]	-7	11µM*	6
COC1=CC(=O)OC(CCc2ccccc2)C1 (configuration not stated)	-6%	17%	nt	-9%	nt
COC(=O)NC(=S)Nc1ccccc1NC(=S)NC(=O)OC	-15%	-5%	nt	10µM*	nt
O=[N+]([O-])c1ccc(-c2[se]c3ccccc3c2I)cc1	-25%	-4%	nt	?	nt
Ic1ccccc1CN[C@@H]1C2CCN(CC2)[C@H]1C(c1ccccc1)c1ccccc1	nt	nt	nt	nt	9
CCN(CC)C(=O)c1ccc(NC(=O)COc2ccc([N+](=O)[O-])cc2Cl)cc1	0.5µM*	2%	-28	-14%	nt
O=c1[nH]c(=O)n(CC2CCCO2)c(O)c1/C=C1\C=Nc2ccccc21 (configuration not stated)	-24%	0%	?	14µM*	nt
COC(=O)CSC1=NP(=S)(SCC(=O)OC)N2CCCC2=C1C#N (configuration not stated)	-2%	6%[38.3 µM]	-127*	?	-5
CCOCN(C(=O)CCl)c1c(C)cccc1CC	-5%	-8%	nt	32µM*!	nt
NCCSC(c1ccccc1)c1ccccc1	-8%	4%	nt	-12%[13.5 µM]	nt
Cn1c(O)c(/C=C/C=Nc2ccccc2)c(=O)n(C)c1=S	nt	nt	-17	13µM*	1
CC(=O)[O-].CC(=O)[O-].CC(=O)[O-].[Cr+3]	-7%	-11%	nt	6%	nt
CCOC(=O)CN(C#N)c1nc(N(C)C)nc(N(C)C)n1	nt	6%	nt	10µM*	nt
CCOc1ccc(/C=C2/C(=O)NC(=O)N(CCc3ccc(F)cc3)C2=O)cc1	10µM*	-4%	?	1.4µM*	nt
O=C(O)c1cc(N=Nc2ccc([As](=O)(O)O)cc2)ccc1O	-12%	-4%	nt	2%[13.5 µM]	nt

Assay outcomes as filed in PubChem.
